Compounds with a hit are over-represented: about 7.5% of the library has one in this group of screens.
HCV inhibitor: HCV inhibition; Huh7.5.1 HCVcc-Cre infection, luciferase reporter, 44 h; Potency, µM (top dose mostly 41.8 µM), for inactives: at the top dose activity change, negative = inhibition, most hits filed as inhibitors; actives 3.4% (n = 340,000); AID 651820; also: potency is read from the fitted curve at half-maximal effect
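Infectious HCV cell culture screen: compound-treated cells (1,000/well, pre-plated 4 h) are infected with HCVcc-Cre at roughly 0.5 moi and grown 44 h. Infection is quantified by luciferase signal after 15 min substrate incubation at room temperature.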
VACV mCherry inh: vaccinia inhibition (mCherry reporter). Vaccinia virus mCherry reporter infection, fluorescence. AID 720579. actives 0.63% (n = 310,000). Potency, µM (titrated, usually from 36.5 µM), inactives show top-dose activity change, negative = inhibition, actives largely listed as inhibitors; calls by dose curve; tested in A549 cells; also: potency is read from the fitted curve at half-maximal effect; nearly all actives have a fitted effect of over 35% in size
HCMV antiviral: inhibitors of human cytomegalovirus | actives 4.5% (n = 410,000) | HFF cells, HCMV-luciferase reporter, 72 h; hits give low values | activity change, negative = inhibition, % at 57.5 µM; in the data active = activity change below about -60%; inconclusive = no clear call, values can overlap the other calls; inactive = above about -39%
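HFF cells seeded 16 h at 37C, treated with compounds, infected with luciferase-reporter HCMV at MOI 1 PFU/cell; luciferase read at 72 h post infection, normalized to buffer-only and Salinomycin controls.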
FBPA Giardia inh: blocks Giardia fructose-bisphosphate aldolase activity. AID 2451. Potency, µM (series often up to 59.6 µM), for inactives: at the top dose activity, negative = inhibition, hits mostly inhibitors. actives 0.71% (n = 290,000). A8B2U2. purified Giardia FBPA; also: potency is read from the fitted curve at half-maximal effect; nearly all actives have a fitted effect of over 55% in size
Target sequence (A8B2U2 whole entry, looked up): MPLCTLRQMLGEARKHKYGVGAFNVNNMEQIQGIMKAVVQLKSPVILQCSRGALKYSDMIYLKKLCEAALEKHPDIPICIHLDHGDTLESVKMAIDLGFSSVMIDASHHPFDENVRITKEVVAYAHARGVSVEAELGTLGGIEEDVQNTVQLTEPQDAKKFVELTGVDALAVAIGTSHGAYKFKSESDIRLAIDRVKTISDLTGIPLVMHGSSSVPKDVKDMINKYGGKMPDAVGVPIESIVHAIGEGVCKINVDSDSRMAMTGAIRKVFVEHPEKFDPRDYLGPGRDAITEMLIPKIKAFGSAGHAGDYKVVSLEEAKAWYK
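40 nM FBPA preincubated 10 min at RT with compound (up to 57.5 uM final), then substrate plus GAPDH/TPI/NAD/arsenate coupling and diaphorase/resazurin added. Fluorescence read after 20 min at RT, 525/598 nm.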
FMDV antiviral: antivirals against foot and mouth disease virus; AID 1159524; FMDV antiviral cell-based qHTS; Potency, µM (titrated, usually from 57.9 µM), for the others: at the top dose activity change, negative = inhibition, usual class: inhibitors; actives 1.2% (n = 410,000); calls by dose curve; tested in HEK293T cells; also: read-out not given here; potency is read from the fitted curve at half-maximal effect; nearly all actives have a fitted effect of over 45% in size
VACV Venus inh: vaccinia inhibition (Venus reporter). Potency, µM (highest dose often 36.5 µM), without a hit: at the highest dose activity change, negative = inhibition, most hits filed as inhibitors. Vaccinia virus Venus reporter expression, fluorescence. actives 0.46% (n = 330,000); calls by dose curve; tested in A549 cells; also: potency is read from the fitted curve at half-maximal effect; nearly all actives have a fitted effect of over 30% in size
Starred values were filed as active, the others as inactive; ! = not confirmed by another sample. Unless noted, calls follow the shape of the dose curve; as a rule, active = well fitted curve in the direction sought with a large enough effect; inconclusive = small, poorly fitted or top-dose-only effect, or another doubt; inactive = no such curve, though single readings can be large; an effect the other way counts as inactive or inconclusive. % is scaled to controls: 0 for no effect and ±100 for the full control effect.

For COc1ccc(-n2c(-c3ccco3)nc3c(cnn3-c3ccc(C)cc3)c2=O)cc1 the results were HCV inhibitor inconclusive, VACV mCherry inh inconclusive, HCMV antiviral -5, FBPA Giardia inh -9%, FMDV antiviral 40µM*! and VACV Venus inh -25%.
`CCN(C(=O)COC(=O)c1cc(-c2cccs2)nc2ccccc12)C1CCS(=O)(=O)C1` (stereo not given) gave HCV inhibitor 11µM*, VACV mCherry inh -9%, HCMV antiviral 3, FBPA Giardia inh -6%, FMDV antiviral 0% and VACV Venus inh -7%.
For OCC[n+]1ccc(/C=C/c2c[nH]c3ccccc23)cc1 the results were HCV inhibitor 3.5µM*, VACV mCherry inh -16%, HCMV antiviral -99*, FBPA Giardia inh inconclusive, FMDV antiviral -10% and VACV Venus inh -11%.
CCc1nn(-c2ccccc2)c(N)c1C#N was read as HCV inhibitor 11%, VACV mCherry inh inactive, HCMV antiviral 77, FBPA Giardia inh 1%, FMDV antiviral -2% and VACV Venus inh 9%.
Screening CC1CCc2sc3ncnc(N4CCOCC4)c3c2C1 (stereo not given) returned HCV inhibitor 10µM*, HCMV antiviral inconclusive, FBPA Giardia inh 6%, FMDV antiviral inconclusive and VACV Venus inh -29%.
CC(=O)Nc1ccc(Nc2cc3[nH]c(-c4cccc(F)c4)cc3cn2)cc1 was read as HCMV antiviral -34.
Screening CCOC(=O)c1c(NC(=O)CNC2CCCCC2)sc(C)c1C returned HCV inhibitor 10µM*, VACV mCherry inh -14%, HCMV antiviral 10, FBPA Giardia inh 0%, FMDV antiviral -16% and VACV Venus inh -29%.
CCOC(=O)c1cc2c(=O)n3ccccc3nc2n(C(C)C)c1=NC(=O)c1c(-c2c(F)cccc2Cl)noc1C was read as HCV inhibitor 2µM*, VACV mCherry inh -13%, HCMV antiviral -90*!, FBPA Giardia inh 0%, FMDV antiviral -16% and VACV Venus inh -10%.
For Cc1ccc(S(=O)(=O)N2CCOCC2)cc1C(=O)N(C)CCOc1ccc(Cl)cc1 the results were HCV inhibitor inconclusive, VACV mCherry inh 12%, HCMV antiviral -33, FBPA Giardia inh -7%, FMDV antiviral inconclusive and VACV Venus inh -5%.
For C[C@@H]1CN([C@H](C)CO)C(=O)CCCn2cc(nn2)CO[C@H]1CN(C)S(=O)(=O)c1ccccc1 the results were VACV mCherry inh inconclusive, HCMV antiviral 26, FMDV antiviral 2% and VACV Venus inh -3%.
Cc1ccc(C(=O)NCCN2CCC(n3c(=O)[nH]c4ccccc43)CC2)cc1F was read as VACV mCherry inh -12%, HCMV antiviral -22, FMDV antiviral -20% and VACV Venus inh -6%.
Screening CN(CCCC[C@H](CNCc1ccc(-c2ccccc2)cc1)N1C[C@H](c2ccccc2)N(CCc2ccc(Cl)c(Cl)c2)C(=O)C1=O)Cc1ccc(-c2ccccc2)cc1 returned FBPA Giardia inh -4%.
For N#Cc1c(-c2ccccc2)cc(-c2ccc(O)cc2)nc1N the results were HCV inhibitor -5%, HCMV antiviral -23, FBPA Giardia inh 0% and FMDV antiviral -29%.
`Cc1cc(-c2csc(Nc3ccccn3)n2)ccc1F` gave HCV inhibitor 6.3µM*, VACV mCherry inh 0%, HCMV antiviral 158, FBPA Giardia inh 6%, FMDV antiviral -33% and VACV Venus inh -20%.
`CCCCOc1cccc(/C=C(\C#N)C(=O)NC2CC2)c1` gave HCV inhibitor -6%, VACV mCherry inh -14%, HCMV antiviral 13, FBPA Giardia inh 9%, FMDV antiviral -14% and VACV Venus inh -1%.
O=C(c1ccccc1)c1ccccc1NC(=O)C1CCCN1Cc1ccccc1 (stereo not given) was read as HCV inhibitor inconclusive, HCMV antiviral -60*, FBPA Giardia inh 0% and FMDV antiviral -6%.
